# Results: PubChem BioAssay AID720707 (National Center for Advancing Translational Sciences (NCATS), 2013)
# Hit rate of the full screen: of about 360,000 compounds, about 270 (0.075%) were called active. This is one part of a sample in which actives are shown more often than they occur. Values without a mark were called inactive. Calls come from the whole dose curve; as a rule, active = well fitted activation curve with a large enough effect; inconclusive = small, poorly fitted or top-dose-only effect; inactive = no such curve, though single readings can be large or run the other way.
# Molecular target: Rap guanine nucleotide exchange factor 3 (Homo sapiens) (UniProt O95398)
# Sequence (O95398 whole entry, looked up): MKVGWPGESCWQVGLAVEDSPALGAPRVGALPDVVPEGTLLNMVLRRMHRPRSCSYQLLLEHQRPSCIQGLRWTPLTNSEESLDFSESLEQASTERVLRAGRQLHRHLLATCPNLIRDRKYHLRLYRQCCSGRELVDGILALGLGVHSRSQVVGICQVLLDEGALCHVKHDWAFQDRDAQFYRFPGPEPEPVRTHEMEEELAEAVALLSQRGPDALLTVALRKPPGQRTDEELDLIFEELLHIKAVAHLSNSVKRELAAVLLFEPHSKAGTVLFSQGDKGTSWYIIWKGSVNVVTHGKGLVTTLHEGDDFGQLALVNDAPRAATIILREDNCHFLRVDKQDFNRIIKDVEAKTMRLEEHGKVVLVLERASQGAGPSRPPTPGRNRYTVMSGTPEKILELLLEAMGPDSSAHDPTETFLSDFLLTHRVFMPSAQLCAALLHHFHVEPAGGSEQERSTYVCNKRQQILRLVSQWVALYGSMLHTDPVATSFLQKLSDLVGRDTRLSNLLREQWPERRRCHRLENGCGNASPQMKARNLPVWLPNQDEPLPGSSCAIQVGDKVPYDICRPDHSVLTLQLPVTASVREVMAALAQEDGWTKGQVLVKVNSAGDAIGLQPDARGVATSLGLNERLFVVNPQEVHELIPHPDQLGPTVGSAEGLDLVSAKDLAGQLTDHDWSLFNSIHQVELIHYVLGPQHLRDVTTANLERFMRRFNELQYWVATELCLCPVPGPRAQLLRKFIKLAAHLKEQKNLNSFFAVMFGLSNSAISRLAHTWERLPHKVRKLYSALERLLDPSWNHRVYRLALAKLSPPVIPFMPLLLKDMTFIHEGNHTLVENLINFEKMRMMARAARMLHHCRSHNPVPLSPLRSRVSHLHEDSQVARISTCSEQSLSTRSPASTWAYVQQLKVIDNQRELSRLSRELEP
# Assay: qHTS for Agonist of cAMP-regulated guanine nucleotide exchange factor 3 (EPAC1): primary screen; note: nearly all actives have a fitted effect of over 60% in size
# Conditions: biochemical assay; series mostly up to 154 µM; activation: at the top concentration
# Excerpt: In multi-cellular eukaryotic organisms, the effects of cAMP are transduced by two ubiquitously-expressed intracellular cAMP receptors, the classic protein kinase A/cAMP-dependent protein kinase (PKA/cAPK) and the more recently discovered exchange protein directly activated by cAMP/cAMP-regulated guanine nucleotide exchange factor (EPAC/cAMP-GEF). Both PKA and EPAC are ubiquitously expressed in all tissues, and an increase in intracellular cAMP levels will lead to the activation of both PKA and EPAC. Therefore, careful dissections of the individual role and relative contribution of EPAC and PKA within the overall cAMP signaling in various model systems are critical for further elucidating the mechanism of cAMP signaling. To date no EPAC-specific antagonists and agonist, as well as isoform-specific agonists have been reported, and developing EPAC-specific pharmacological probes to determine the physiological functions that EPAC play in the overall cAMP-mediated signaling remains a major challenge within the research field. Furthermore, identified regulators of EPAC may lead to new mechanism-based therapeutic strategies specifically targeting the EPAC / cAMP-signaling components as EPAC has been implicated to play important roles in major human pathological conditions such as diabetes, heart disease, and cancer.
# This qHTS will be used to screen the Molecular Libraries Small Molecule Repository (MLSMR) as a concentration-titration series using the NCGC unique quantitative screening (qHTS) platform to find activators for EPAC1. In addition, this assay will also be used as a counterscreen for the EPAC2 qHTS. This fluorescent based assay is developed and validated for EPAC1 that measures exchange using EPAC effector Rap1 complex with BODIPY-GDP, a GDP analog with a tethered fluorophores. Activators are identified by monitoring the change in fluorescence signal as the exchanged free BODIPY-GDP has a reduced fluorescence compared to Rap1-bound BODIPY-GDP. Increase in signal (activation) is the desired outcome for the EPAC1 agonist while no activity in this assay is desired for the EPAC2 agonist counterscreen.
# [1] de Rooij, J., Zwartkruis, F. J., Verheijen, M. H., Cool, R. H., Nijman, S. M., Wittinghofer, A., and Bos, J.L. (1998) Nature 396, 474-477
# NIH Chemical Genomics Center [NCGC]
# NIH Molecular Libraries Probe Centers Network [MLPCN]
# Assay Submitter (PI): Xiaodong Cheng, The University of Texas Medical Branch
# Briefly, three uL of reagents (100 nM EPAC1, 250 nM RAP1B-BODIPY-GDP, 50 uM GDP) were dispensed into a 1536-well Greiner black solid-bottom medium binding assay plate. Controls and test compounds (23 nL) were transferred to the plate via a Kalypsys pin tool equipped with a 1536-pin array. The plates were centrifuged at 1,000 rpm for 15 seconds followed by 5 minute incubation at room temperature. The assay plates were read at 5 minute intervals for 30 minutes in the ViewLux plate reader using 480nm excitation and 540nm emission filters. The results were normalized to the agonist positive control of 6.5 mM cAMP.
# Potency is the fitted concentration of half-maximal effect.
Compound,activation [%],Potency
CCc1c(O)nc(SCC(=O)N2CCCCC2)n(-c2ccccc2C)c1=O,7.38,–
Cc1cc(Cl)ccc1NNC(=O)c1snnc1C,-2.36,–
COc1ccc(OC)c(NC(=O)c2cc(-c3cc(F)ccc3OCC3CCCO3)n[nH]2)c1 (stereo unspecified),-2.63,–
CNC(=O)C1CC(=O)N(c2ccc(OCC(=O)Nc3ccccc3C)cc2)C1 (stereo unspecified),8.26,–
O=C(COc1ccc2ccccc2c1)N1CCN(C(=O)c2cccs2)CC1,-6.98,–
O=C(C1=C(O)C(=O)N(CCOCCO)C1c1ccccn1)c1cccs1 (stereo unspecified),1.34,–
CC(C)Cc1nnc(NC(=O)CN2C(=O)NC3(CCCCC3)C2=O)s1,2.71,–
CCOC(=O)c1c(NC(=O)CNC2CCCc3ccccc32)sc(C(N)=O)c1C (stereo unspecified),3.57,–
O=c1cccc(-c2ccc(Br)cc2)o1,1.51,–
Cc1ccc(-c2nc(C)sc2CC(=O)OCC(=O)Nc2c(F)cccc2F)cc1,10.9,–
CN1CCN(C2=NCCO2)CC1,-0.11,–
Cn1c(=O)[nH]c(=O)c2c1nc(N(CCO)Cc1ccccc1)n2Cc1ccccc1Cl,-2.01,–
COc1ccc(C)cc1NC(=O)CN1c2cccc3cccc(c23)S1(=O)=O,-4.18,–
COCCCNc1nc2ccccc2nc1NS(=O)(=O)c1ccc(F)cc1,-1.08,–
CO/N=C/c1cn(-c2ccc(Cl)cc2)nn1,6.91,–
CC(C)Cc1ccc(S(=O)(=O)N2CCN(C(=O)c3ccco3)CC2)cc1,-8.05,–
CCOc1ccc(NC(=O)C2CCN(C(=O)N3CCOc4ccccc43)CC2)cc1,-0.584,–
O=C(c1ccc(CS(=O)Cc2ccccc2Cl)o1)N1CCN(c2ccccc2)CC1 (stereo unspecified),11,–
CC(=O)c1cccc(NC(=O)N2CCCC2C(=O)NCCC(C)C)c1 (stereo unspecified),0.342,–
Cc1ccc2c(c1)N(CC(=O)N1CCC(O)CC1)C(=O)CO2,4.96,–
CCNC(=O)c1cnn(-c2ccccc2)c1-c1ccccc1,6.35,–
N#CCCn1ncc2ccccc21,14.3,–
COc1cc(NS(=O)(=O)c2ccc(N/C=C(\C=O)c3nc4cc(Cl)ccc4o3)cc2)nc(OC)n1,-5.9,–
Cc1ccc(C(=O)OCC(=O)NCc2cc(C)c(O)c(C)c2)cc1S(=O)(=O)N1CCCCC1,9.64,–
O=S1(=O)N=C(N(CCO)/N=C/c2ccccc2F)c2ccccc21,1.16,–
CCOC(=O)C1CCCN(C(=O)c2sc3nc(C)nc(N4CCOCC4)c3c2C)C1 (stereo unspecified),0.4,–

Compound,activation [%],Potency
CCCCC(=O)N(c1ccc(OC)cc1)C1C=CS(=O)(=O)C1 (stereo unspecified),4.76,–
CCc1c(C)sc(NC(=O)OC)c1C(=O)N1CCOCC1,-5.41,–
CCOC(=O)C(NS(=O)(=O)c1ccc(C)cc1)(C(F)(F)F)P(=O)(OCC(C)C)OCC(C)C (stereo unspecified),-18.9,–
NC(=O)C1CCN(C(=O)COc2ccc3c4c(c(=O)oc3c2)CCC4)CC1,2.5,–
Cc1cccc(CC(=O)N2CCN=C2SCc2ccc([N+](=O)[O-])cc2)c1,4.91,–
CN1C(=O)c2cccc3c(N)ccc(c23)C1=O,–,126 µM (active)
Cc1cc(NC(=O)CN2C(=O)NC(C)(CCc3ccccc3)C2=O)no1 (stereo unspecified),3.5,–
Cc1nn2c(NCCN(C)C)c3c(nc2c1-c1ccccc1)CCC3,1.01,–
O=C1CCC(C(=O)N2CCN(c3ccccc3Cl)CC2)CN1CC1CCCCC1 (stereo unspecified),-2.26,–
CC(=O)N1c2ccc(S(=O)(=O)N3CCCC(C(=O)NCc4ccc(Cl)cc4)C3)cc2CC1C (stereo unspecified),2.25,–
Cc1ccc(C(C)C)c(OCc2nnc(SCC(=O)Nc3nccs3)n2C)c1,-4.53,–
O=C(O)C1=NN(c2c(F)c(F)cc(F)c2F)C(=O)CC1,10.4,–
Cc1nn(C)cc1N1C(=O)c2cccc3c(N)ccc(c23)C1=O,–,89.1 µM (active)
O=C(c1ccccc1)N1CCC(CC2CC(c3ccc(Cl)cc3)=NO2)(C(=O)NCC2CCCCC2)CC1 (stereo unspecified),5.56,–
CCC1(c2ccccc2)NC(=O)N(CC(=O)Nc2ccccc2C(=O)NC2CCCC2)C1=O (stereo unspecified),0.865,–
CCOC(=O)/C(C#N)=C/c1ccc(N2CCN(Cc3ccccc3)CC2)cc1,–,89.1 µM (active)
Cc1ccsc1C(=O)N[C@@H](C)c1nnc2ccccn12,2.04,–
CCN1C(=NCc2ccc(OC)cc2)N[C@@H](CCc2ccccc2)[C@H](C(=O)NCc2ccc(OC)cc2)[C@H]1C,-8.48,–
C/C=C/c1ccc(OCC(=O)NNC(=O)CN(C)S(=O)(=O)c2ccc(C)cc2)c(OC)c1,-1.47,–
Cc1ccc([C@H]2C[C@H](O)[C@@H](n3cc(COC(=O)c4ccccc4)nn3)CN2C(=O)C2CCCCC2)cc1,-25.7,–
COC(=O)c1c(C)cc(O)c(C)c1O,-12.7,–
CCC(C)NC(=O)Cn1nc(C(F)(F)F)c2c1CCC2 (stereo unspecified),-4.09,–
CC(Cc1cccs1)NC(=O)c1cccc(Cl)c1 (stereo unspecified),5.93,–
CC(C)(C)n1nnnc1C(c1ccccc1F)N1CCN(C(=O)c2ccco2)CC1 (stereo unspecified),1.91,–
O=C(C[C@H]1CC[C@H]2[C@@H](COC[C@H](O)CN2C(=O)c2ccccn2)O1)N1CCN(c2ccccc2)CC1,-8.67,–
